An excerpt weighted towards active compounds, which were near 0.86% of everything screened.
AmpC detergent: blocks E. coli AmpC beta-lactamase in detergent assay. AmpC hydrolysis of nitrocefin, absorbance 480 nm, 0.01% Triton. P00811. Potency, µM (highest dose often 114 µM), for the others: at the highest dose activity change, negative = inhibition, hits mostly inhibitors. hit rate 0.041% among 370,000. AID 485294;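 also: 0% = no-compound wells and -100% = no-enzyme wells; nearly all actives have a fitted effect of over 25% in size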
Target sequence (P00811 whole entry, looked up): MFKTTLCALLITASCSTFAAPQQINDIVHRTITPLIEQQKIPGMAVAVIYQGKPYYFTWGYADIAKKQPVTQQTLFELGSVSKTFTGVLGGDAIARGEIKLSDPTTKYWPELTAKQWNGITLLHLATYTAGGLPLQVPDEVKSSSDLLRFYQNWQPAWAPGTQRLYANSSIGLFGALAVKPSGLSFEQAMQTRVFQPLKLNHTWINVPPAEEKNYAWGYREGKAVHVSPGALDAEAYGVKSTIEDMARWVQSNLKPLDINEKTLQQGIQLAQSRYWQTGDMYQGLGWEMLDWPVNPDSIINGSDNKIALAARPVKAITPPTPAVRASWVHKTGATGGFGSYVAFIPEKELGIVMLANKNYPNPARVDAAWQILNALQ
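20 mM phosphate pH 7.0 + 0.01% (detergent screen) or 0.0001% Triton X-100; 5.3 nM AmpC reagent; cpd preinc 15 min RT; nitrocefin (800 uM stock) to start; A480 q20 s × 4 min; Activity was normalised to no-enzyme and no-compound control wells.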
AmpC inh no detg: blocks E. coli AmpC beta-lactamase in detergent-free assay; AmpC nitrocefin hydrolysis, absorbance 480 nm, 0.0001% Triton; Potency, µM (titrated, usually from 57.1 µM), for the others: at the top dose activity change, negative = inhibition, actives largely listed as inhibitors; hit rate 0.52% among 330,000; AID 485341;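 also: plate controls were no compound for no effect and no enzyme for full effect; nearly all actives have a fitted effect of over 20% in size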
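AmpC (5.3 nM in the dispensed reagent) in 20 mM phosphate pH 7.0 with 0.01% (detergent screen) or 0.0001% Triton X-100 was preincubated with compounds for 15 min at room temperature. Nitrocefin was then added from an 800 uM solution, and hydrolysis was followed at 480 nm.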
AMA1-RON2 inh: inhibitors of Plasmodium falciparum AMA1-RON2 interaction | AlphaScreen AMA1-biotinylated RON2 peptide binding | Potency, µM (doses to about 58.2 µM), for inactives: at the top dose activity change, negative = inhibition, actives largely listed as inhibitors | hit rate 0.2% among 360,000;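 also: 0% = vehicle wells and -100% = peptide control; nearly all actives have a fitted effect of over 45% in size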
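AMA1 (3D7) with his tag at 25 nM final met compounds first, then biotinylated RON2 peptide at 25 nM; detection used donor plus acceptor beads, 10 µg/mL apiece, read by AlphaScreen after 30 min at room temperature.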
NS1 inh: influenza NS1 inhibition; Potency, µM (top dose mostly 46.1 µM), for the others: top-dose activity, positive = more growth; AID 2326; hit rate 0.4% among 270,000; calls by dose curve; also: actives are rising curves; nearly all actives have a fitted effect of over 50% in size
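S. cerevisiae expressing influenza A NS1, grown in glucose, washed, then diluted 1:100 into pH 6.0 -URA galactose medium with 23 nl compound. Growth recovery read as OD600; NS1-free strain serves as control.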
* = called active by the depositor; ? = inconclusive; . = not tested or not shown; ! = not active in a repeat; [ ] = dose if it differs, or a comment. Unless noted, calls follow the shape of the dose curve; as a rule, active = well fitted curve in the direction sought with a large enough effect; inconclusive = small, poorly fitted or top-dose-only effect, or another doubt; inactive = no such curve, though single readings can be large; an effect the other way counts as inactive or inconclusive. Potency is read from the fitted curve at half-maximal effect.

SMILES	AmpC detergent	AmpC inh no detg	AMA1-RON2 inh	NS1 inh
O=C(CSc1ccc(-c2ccccn2)nn1)NCc1ccc(Cl)cc1	9%	-21%	14µM*	.
CCOC(=O)c1c(C)[nH]c(C(=O)COC(=O)/C=C/c2ccc(OCC#N)c(OC)c2)c1C	?	-11%	-7%	.
COc1ccc(/C(C)=N/OCC(=O)N=Nc2c(O)[nH]c3ccc(Br)cc23)cc1	?	-39%	7%	11%
O=C(NCc1ccccc1)c1ccc2c(c1)nc1n2CCOC1	12%	.	.	.
CCCc1cc(=O)oc2cc(OCC(=O)Nc3ccc(S(N)(=O)=O)cc3)ccc12	56µM*	28µM*	0%	8%
Cc1[nH]c2ccccc2c1C(=O)C(=O)NC1CC(=O)N(c2cccc(F)c2)C1 (stereo not given)	0%	.	.	.
CCN(CC)c1ccc2nc3ccc(N)cc3[n+](-c3ccccc3)c2c1	-3%	-3%	20µM*	.
CCNC(=O)CC1C(=O)N(c2ccc(F)cc2)C(=S)N1CCc1ccncc1 (stereo not given)	2%	13%	32µM*	.
CCN(CC)Cc1cc(Nc2c3ccccc3nc3c4ccccc4n(C)c23)cc(CN(CC)CC)c1O	.	.	11µM*	.
CC(C)c1ccc(N2C(=O)CSC23C(=O)N(Cc2ccccc2)c2ccccc23)cc1 (stereo not given)	18%	.	.	.
Cc1ccc(C2=NN(S(=O)(=O)c3ccccc3)C(c3ccco3)C2)cc1 (stereo not given)	10%	-33%	-7%	.
COc1ccc(C2/C=C\CN(C(=O)C3CC3)CC(=O)N2Cc2ccc(F)cc2)cc1 (stereo not given)	-2%	37%	1%	?
Cc1ccccc1Nc1c(N)c(=O)oc2ccccc12	2%	0.32µM*	-2%	-2%
O=C(O)C1Nc2c(O)cc(Cl)c([N+](=O)[O-])c2C2C=CCC12 (stereo not given)	40µM*	7.1µM*	2.2µM*	.
CC1CCN(C(=O)C(Cc2ccccc2)n2cccc2)CC1 (stereo not given)	?	10µM*	-7%	-7%
C(=N\N1CCN(c2ccccn2)CC1)/c1cccc2ccccc12	?	1%	14µM*	2%
CC(C)(C)c1cc(NS(=O)(=O)c2ccc(Br)s2)no1	-5%	-26%	6%	-50%
COc1ccc(S(=O)(=O)/N=C2\C=C(Nc3ccc(O)cc3)C(=O)c3ccccc32)cc1	?	-35%	18µM*	0%
CC(C)c1ccccc1NC(=O)COC(=O)CCN1C(=O)/C(=C\C=C\c2ccccc2)SC1=S	-13%	-37%	-16%	18%
Oc1ccccc1/C=N/N1CCN(c2ccccn2)CC1	4%	-7%	?	3%
N#Cc1c(Cl)nsc1NN	-3%	1.4µM*	-28%	.
C=CCN(c1ccccc1)S(=O)(=O)c1cccc(C(=O)Nc2nc3ccccc3[nH]2)c1	-12%	10µM*	14%	12%
Cc1ccc(/C=[N+](/C)[O-])cc1	?	-12%	18%	.
CC(=O)c1ccc(NC(=O)C2CCN(S(=O)(=O)c3cccc4cccnc34)CC2)cc1	?	-22%	-7%	-51%
C/C(=N\NC(=O)C1CCCN(S(=O)(=O)c2ccccc2)C1)c1ccncc1 (stereo not given)	4%	-18%	13%	3%
SMILES	AmpC detergent	AmpC inh no detg	AMA1-RON2 inh	NS1 inh
COc1cccc(C2C(C(=O)c3cc4cccc(OC)c4o3)=C(O)C(=O)N2c2cc(C)on2)c1OC (stereo not given)	?	20µM*	-7%	14%
NS(=O)(=O)c1ccc(CCNC(=O)CNCCc2ccccc2)cc1	-12%	-4%	40µM*	0%
Cc1ccc(C)c(NC(=S)Nc2cccnc2)c1	-11%	-12%	-12%	.
CCNc1c([N+](=O)[O-])c(=O)oc2ccccc12	0%	-22%	7%	2%
COc1ccc(CN2CCNC(=O)C2CC(=O)N(C)Cc2nc(C)cs2)c(OC)c1 (stereo not given)	11%	87%	-1%	9%
CCc1cccc(NC(=O)CCn2nc(C)cc2C)c1	18%	.	.	.
CN(C)c1ccc(-c2csc(C(C)(O)c3ccc(F)c(F)c3)n2)cc1 (stereo not given)	.	.	20µM*	.
Cc1ccc(SCc2cc(=O)[nH]c(/N=C(\N)Nc3ccccc3Sc3ccccc3)n2)cc1	?	-22%	-7%	7%
C=CCNc1ncnc2c1[nH]c1ccc(C)cc12	?	13µM*	15%	-13%
CCOC(=O)c1ccc(NC(=O)C(C)Sc2nc(=O)cc(N)n2CCc2ccccc2)cc1 (stereo not given)	0%	.	.	.
C/C(=N\NC(N)=S)c1ccc(-n2ccnc2)cc1	-9%	-19%	94%	0%
N[C@@H](Cc1cc(I)c(Oc2ccc(O)c(I)c2)c(I)c1)C(=O)O	?	3.2µM*!	34%	27%
Cc1ccc(/C=C/C(=O)c2cc(Br)ccc2OC(=O)c2ccco2)cc1	1%	-10%	-16%	-17%
O=c1c(C(c2ccccc2)c2c(O)sc3ccccc3c2=O)c(O)sc2ccccc12	-3%	16µM*	0%	-19%
COc1ccc(S(=O)(=O)N2CCCC2C(=O)NCc2ccccc2Cl)cc1 (stereo not given)	-1%	5%	2%	-4%
O=C(OCC(=O)N1CCN(C(=O)c2ccco2)CC1)c1cc(-c2ccco2)nc2ccccc12	?	20%	21µM*	22%
O=C(COC(=O)CCN1C(=O)/C(=C\C=C\c2ccccc2)SC1=S)Nc1ccc(Br)cc1	3%	18µM*	-13%	5%
O=c1nc(Nc2cccc(Cl)c2)oc2cc(Cl)oc(=O)c12	-1%	10µM*	10%	6%
CC(C)c1cccc(OCCN2CCCC2)c1	-4%	-10%	-9%	9%
Cc1ccc(NC(=S)c2nc3ccccc3s2)cc1	-4%	-22%	10µM*	-8%
COc1ccc(/C=N\NC(=O)c2ccc(F)cc2)cc1COc1ccccc1C(N)=O	5%	94%	5%	11%
CCn1c2ccccc2c2cc(CN3CCN(Cc4cc(OC)c(O)c(OC)c4)CC3)ccc21	0%	.	.	.
O=C(/C=C/c1ccc(O)c(O)c1)c1ccc(S(=O)(=O)N2CCCCCC2)cc1	?	25µM*	-16%	0%
Cc1cccc(N2CCN(C(=O)C(Cc3ccccc3)n3cccc3)CC2)c1C (stereo not given)	?	1µM*	-20%	1%
Cc1cc(/C=C(\C#N)C(=O)Nc2ccc(Cl)cc2)c(C)n1-c1ccc(N2CCOCC2)c([N+](=O)[O-])c1	-4%	7.9µM*	0%	16%
COc1cc2ncnc(NCc3ccc(C)cc3)c2cc1OC	-1%	83%	3%	12%
C=CCOc1ccccc1/C=N/NC(=O)c1ccc(Cl)cc1Cl	1%	25µM*	0%	-8%
CN(Cc1ccccc1)C(=O)C1CCN(S(=O)(=O)Cc2ccccc2)CC1	23%	.	.	.
O=C1CSC(c2ccc([N+](=O)[O-])cc2)N1Cc1ccccc1 (stereo not given)	-9%	-1%	0%	-2%
O=C(CSc1ccc2nnc(-c3ccc(Cl)cc3)n2n1)N1CCc2ccccc21	-16%	6.3µM*	0%	3%
